From PubChem BioAssay AID504660 (National Center for Advancing Translational Sciences (NCATS), 2011)
Values joined by “and” are separate entries in the source; they are usually repeats but may differ in a detail not shown here. Equal entries are not always repeated. Among all 360,000 compounds or so, about 3,700 (1%) were called active. Rule as the data show it: active = activation above about 30%; inactive = the rest. The list comes from a sample in which actives are over-represented; it also holds similar structures and randomly drawn compounds. A structure can be active in one record and inactive in another.

What follows are compounds tested against D(1A) dopamine receptor (Homo sapiens) (UniProt P21728) (assay: Allosteric Agonists of the Human D1 Dopamine Receptor: qHTS). Settings: HEK293 T-REx D1 cells, calcium flux, agonist mode; at 2 µM; stronger effect = higher value.
Chain of D(1A) dopamine receptor (Homo sapiens) (P21728 whole entry, looked up): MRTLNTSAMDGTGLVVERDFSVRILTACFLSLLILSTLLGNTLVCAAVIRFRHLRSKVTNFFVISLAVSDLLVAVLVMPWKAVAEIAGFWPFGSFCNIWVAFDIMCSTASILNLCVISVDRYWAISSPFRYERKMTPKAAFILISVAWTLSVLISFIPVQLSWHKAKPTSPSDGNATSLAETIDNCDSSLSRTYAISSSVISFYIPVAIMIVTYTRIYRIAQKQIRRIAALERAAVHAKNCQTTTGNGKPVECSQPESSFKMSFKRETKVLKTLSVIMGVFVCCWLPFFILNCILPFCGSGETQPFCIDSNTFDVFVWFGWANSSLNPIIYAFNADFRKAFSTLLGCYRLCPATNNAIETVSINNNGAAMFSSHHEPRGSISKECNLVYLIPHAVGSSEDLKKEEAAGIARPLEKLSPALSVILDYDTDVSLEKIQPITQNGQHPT
In short: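 Agonism was scored from calcium flux recorded over 180 s (1 read/s) after pintool compound addition, following a 10-cycle baseline. Cells were inducible force-coupled HEK293 TREx D1, plated overnight at 30 C and loaded with no-wash calcium dye.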
Also: 0% is about no effect.

Compound	activation
COc1ccc(C2COC(=O)C2=N)c(NC(=O)c2ccccc2)c1 (stereo unspecified)	0.266% (inactive)
COC(=O)CNS(=O)(=O)c1ccc(Cc2ccc(S(=O)(=O)NCC(=O)OC)cc2)cc1	2.26% (inactive)
CCOc1ccc(-c2cc(C)n3nc(C(=O)Nc4ccc(C)c(C)c4)cc3n2)cc1	0.877% (inactive)
Cc1c(Nc2cc(N3CCCC(C)C3)c3nonc3c2[N+](=O)[O-])c(=O)n(-c2ccccc2)n1C (stereo unspecified)	-0.0536% (inactive)
CCc1cc(C(=O)c2ccc(OC)cc2)c(NC(=O)CN2CCN(C)CC2)s1	32.2% (active)
CCCC(C)C(=O)Nc1ccc(NC(C)=O)cc1 (stereo unspecified)	2.66% (inactive)
c1ccc2c(c1)OCC(CNc1ncnc3nc[nH]c13)O2 (stereo unspecified)	182% (active)
CCN(CC)c1nn2c(=O)c(C(=O)NCCc3ccccc3)cnc2s1	-0.903% (inactive)
COc1ccccc1S(=O)(=O)c1c(C)cc(C)[nH]c1=O	3.01% (inactive)
Cc1oc(-c2ccccc2F)nc1CN1CCC(C(=O)NCCc2ccc(Cl)cc2)CC1	34.8% (active)
CCc1cc2c(-c3ccccc3)cc(=O)oc2c2c1OCN(Cc1ccc(C)cc1)C2	10.6% (inactive)
COc1cccc(C(=O)NC2(C(F)(F)F)C(=O)Nc3c2c(=O)[nH]c(=O)n3-c2ccc(C)cc2)c1 (stereo unspecified)	-0.234% (inactive)
O=C(/C=C/c1ccccc1)Nc1cc(-c2nc3cc(Cl)ccc3o2)ccc1Cl	-1.26% (inactive)
Cc1ccc(Cl)cc1NC(=O)CCC(=O)N1CC(C)Sc2ccccc21 (stereo unspecified)	0.39% (inactive)
Cc1ccc(-n2c(SCC(=O)Nc3cccc(F)c3)nc3c(oc4ccccc43)c2=O)cc1C	4.64% (inactive)
N#Cc1c(-c2cccs2)nc(SCC(=O)c2ccc(Br)cc2)[nH]c1=O	27.1% (inactive)
CCCN(CCC)S(=O)(=O)c1ccc(C(=O)N2CC3CCC(CC3)C2)cc1	37.1% (active)
O=C(NCCc1c[nH]c2ccccc12)C1CCN(Cc2ccc(Br)cc2)CC1	35.5% (active)
Cc1cccc2sc(N(CCCN(C)C)C(=O)CCS(=O)(=O)c3ccccc3)nc12	44.5% (active)
COc1ccc(CCC(=O)NCCc2csc(-c3ccc(Cl)cc3)n2)cc1	5.93% (inactive)
CCOc1ccc(S(=O)(=O)Nc2ccc3oc4c(c3c2)CC(C)CC4)cc1 (stereo unspecified)	8.18% (inactive)
Cc1ccc(S(=O)(=O)NC(N)=NCCC[C@@H](NC(=O)CNC(=O)c2ccccc2)C(=O)Nc2cc(C(F)(F)F)ccc2Cl)cc1	4.3% (inactive)

Compound	activation
Oc1ccc(Cl)cc1C1C=C(c2ccc3c(c2)OCO3)NC(c2ccc(F)c(Br)c2)N1 (stereo unspecified)	16.4% (inactive)
CCCN1CCN(CCCNC(=O)c2ccc3nc(Cc4ccccc4)oc3c2)CC1	4.88% (inactive)
COc1ccc(CCn2cc3c(c2-c2ccc(Br)cc2)c(=O)n(C)c(=O)n3C)cc1OC	0.633% (inactive)
CCOC(=O)c1c(C)[nH]c(C)c1S(=O)(=O)NCC(=O)NCc1cccc(C)c1	6.99% (inactive)
Cc1ccc(S(=O)(=O)NCCNC(C)c2ccc(Br)cc2)cc1 (stereo unspecified)	6.77% (inactive)
O=C(c1cccs1)c1cn(CCOc2ccc(Cl)cc2)c2ccccc12	-1.61% (inactive)
COc1cc(NC(=O)NCC2CCN(Cc3ccc(C)cc3)CC2)cc(OC)c1OC	2.18% (inactive) and 0.967% (inactive)
COCCNC(=O)c1ccc2c(c1)N(Cc1cccc(Cl)c1)C(=O)c1ccccc1S2(=O)=O	4.3% (inactive)
N#CN1CCC(NS(=O)(=O)c2cccc(F)c2)C1 (stereo unspecified)	0.986% (inactive)
Cn1nnnc1SCCCNCc1cccc(OCc2ccc(Cl)cc2)c1	74.4% (active)
Cc1c2cnn(-c3ccccc3)c(=O)c2c(C)n1C(C)C(=O)Nc1ccc(Br)cc1F (stereo unspecified)	34.5% (active)
CN(C)c1ccc(NC(=O)CSc2nc(-c3ccco3)cc(C(F)(F)F)n2)cc1	-0.482% (inactive)
COc1ccccc1C(=O)Nc1c(C(=O)N(C)Cc2ccccc2)sc2nc(C)c(Cl)c(C)c12	1.11% (inactive)
CCCS(=O)(=O)c1ncc(Cl)c(C(=O)Nc2scc(-c3ccccc3)c2C(=O)OCC)n1	5.24% (inactive)
O=S(=O)(Nc1ccccc1N1CCOCC1)c1ccc(Cl)s1	0.142% (inactive)
C/C(=N\NC(N)=S)c1ccncc1	0.713% (inactive)
Cc1ccc(C)c(NC(=O)C2CCCN(S(=O)(=O)c3cn(C)cn3)C2)c1 (stereo unspecified)	-0.383% (inactive)
N#Cc1nc(Nc2cccc(Cl)c2)nc(NC2CCCC2)n1	4.33% (inactive)
O=C(CCN1C(=O)COc2ccccc21)NCCCN1CCN(c2ccc(F)cc2)CC1	-0.0538% (inactive)
Cc1cc(NC(=O)c2ccc(-c3ccc(Cl)cc3)o2)cc(-c2nc3ncccc3o2)c1O	-0.471% (inactive)
C=CCOc1ccc(/C=C/C(=O)OCC(=O)NC(C)c2ccc(F)cc2)cc1 (stereo unspecified)	7.04% (inactive)
CCC(=O)Nc1ccc2nc(SCC(=O)N3CCc4ccccc43)sc2c1	4.11% (inactive)

Compound	activation
COc1ccc(NC(=O)C2CCCN(S(=O)(=O)c3c(C)[nH]c(=O)[nH]c3=O)C2)c(OC)c1 (stereo unspecified)	3.17% (inactive)
CCn1cc(C(=O)N2CCN(c3cc(Cl)ccc3C)CC2)c(=O)c2cc(S(=O)(=O)N3CCCC3)ccc21	-0.309% (inactive)
Cn1c(=O)c(=O)n(C)c2cc(NC(=O)c3ccccc3Br)ccc21	0.667% (inactive)
COc1cccc(CNCCc2c[nH]c3ccccc23)c1OCc1ccccc1F	18.2% (inactive)
CCOC(=O)c1c(NC(C)=O)c2c3c(sc2n1Cc1c(C)cc(C)cc1C)CCCC3	1.79% (inactive)
O=C(N1CCOCC1)N1CCOCC1	2.44% (inactive)
Cn1c(=O)c2c(n3c4ccccc4nc13)NC(=O)CC2c1cccc(Cl)c1 (stereo unspecified)	3.64% (inactive)
CCN(CC(=O)Nc1c(F)cccc1F)C(=O)c1ccc(S(=O)(=O)N2CCCCC2)cc1	-0.0233% (inactive)
CC(=O)c1ccc(OCC(O)CN2CCN(S(=O)(=O)c3cccc(Br)c3)CC2)cc1 (stereo unspecified)	0.785% (inactive)
Cc1cccc(NC(=O)CN(c2ccc(C(C)C)cc2)S(=O)(=O)c2c(C)nn(C)c2C)c1C	3.58% (inactive)
O=C(NCc1ccc2c(c1)CCN2C(=O)c1ccccc1)Nc1cc(F)ccc1F	2.32% (inactive)
CCCCNC(=O)c1c[nH]c2ccc(S(=O)(=O)Nc3ccc(OCC)cc3)cc2c1=O	5.78% (inactive)
COc1ccc(-c2nc3ccc(C(=O)NCc4ccc(C)cc4)cc3nc2-c2ccc(OC)cc2)cc1	-0.317% (inactive)
CCOc1cccc(C(=O)Nc2nnc(S(=O)(=O)N(C)c3ccc(C)cc3)s2)c1	-0.514% (inactive)
Cc1ccccc1CNC(=O)CCCn1nc(C)c2sc3ccccc3c2c1=O	5.39% (inactive)
CCOC(=O)c1cc2ccccc2n1CC(=O)c1ccccc1	6.36% (inactive)
COC1=C/C(=C/c2c(N)n3nc(CC(=O)N4CCOCC4)sc3nc2=O)C=CC1=O	8.23% (inactive)
CCCCCCc1cc2cc(-c3nnc(-c4ccccc4)o3)c(=O)oc2cc1O	297% (active)
O=C(CNC(=O)c1ccccc1)OC(C(=O)Nc1cc([N+](=O)[O-])ccc1F)c1ccccc1 (stereo unspecified)	1.22% (inactive)
COC(=O)c1ccc(NC(=O)c2cc(S(=O)(=O)N3CCC(C)CC3)cn2C)cc1	6.51% (inactive)
COc1ccc(S(=O)(=O)Nc2cccc3cccnc23)c(N)c1	4.45% (inactive)
Cc1ccc(-c2nnc3c4ccccc4c(C)nn23)cc1NC(=O)c1cccc(Br)c1	-0.644% (inactive)

Compound	activation
Cc1ccccc1N/C(SCc1ccc(Cl)cc1)=C(/C#N)C(N)=O	3.17% (inactive)
Cc1ccc(O)c(NC(=O)c2cc(-c3ccc(F)cc3)no2)c1	-1.3% (inactive)
COc1ccccc1OCCNCC(O)COc1cccc2[nH]c3ccccc3c12 (stereo unspecified)	17.7% (inactive) and 34% (active)
CCOC(=O)c1cc(-c2ccccc2)n(CCC(=O)Nc2ccccc2CC)c1C	5.65% (inactive)
COc1cc(CNCc2cccs2)cc(Br)c1OC	2.66% (inactive)
CCNC(=O)CC1C(=O)N(c2ccc(F)cc2)C(=O)N1Cc1ccc(C)cc1 (stereo unspecified)	-1.09% (inactive)
COc1ccc(CNC(=O)Cn2nnc(-c3ccc(S(C)(=O)=O)cc3)n2)cc1	-0.202% (inactive)
Cc1ccc(C(=O)NCCSc2c(C)[nH]c3ccccc23)cc1C	2.99% (inactive)
COCc1nc2ccccc2n1Cc1ccccc1Br	30.7% (active)
COc1ccc(C(=O)CSc2c(C(C)C)cnc3c2c(=O)n(C)c(=O)n3C)cc1	2.45% (inactive)
CCc1ccc(NC(=O)Cn2nnc(C(=O)NCc3ccc4c(c3)OCO4)c2N)cc1	0.807% (inactive)
Nc1cc(N2CCCCCC2)c2nonc2c1[N+](=O)[O-]	34.1% (active)
c1ccc2c(c1)C(=NC1CCCCC1)NC2=NC1CCCCC1	30.7% (active)
N#Cc1nc(Nc2cc(F)cc(Cl)c2)nc(NC2CCCC2)n1	11.1% (inactive)
COc1cccc(C(=O)NC2CCN(C#N)CC2)c1	0.293% (inactive)
COc1ccc(C(=O)CN2C(=O)NC(C)(c3ccc(C)cc3)C2=O)cc1OC (stereo unspecified)	26.6% (inactive)
CC1=CC2=NC(=O)/C(=C/c3coc4ccccc4c3=O)C(=N)N2O1	227% (active)
CCOC(=O)c1cc2c(=O)n3ccccc3nc2n(CC2CCCO2)c1=NC(=O)c1ccc(C(C)(C)C)cc1 (stereo unspecified)	2.73% (inactive)
O=C1CCCc2cc(S(=O)(=O)N3CCCC(C(=O)NCc4ccccc4)C3)ccc2N1 (stereo unspecified)	1.11% (inactive)
N=c1n(Cc2ccc(Cl)cc2)c2ccccc2n1CC(O)c1ccco1 (stereo unspecified)	92.6% (active)
